Reference: the supplement of paper PMC6522484
± gives the standard deviation of the averaged measurements.

How the values were obtained:
[1] = test system: DLD1; assay: cell viability (CellTiter-Glo) relative to plate median (fraction of plate median); higher = more viable cells; settings: 5 µM; treatment time 24 h; reporter: 7TFP
Procedure, shortened: (§1)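 Colorectal cancer lines with stably integrated lentiviral TCF/Wnt firefly luciferase reporters received library compounds at a final 5 µM, 24 h after seeding into 384-well plates, for a 24 h exposure. Reported figures are plate-median-normalised firefly luciferase or CellTiterGlo luminescence per well. They average two independent replicates.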

[2] = test system: HCT116; assay: as above; settings: 5 µM; treatment time 24 h; reporter: TCF4/Wnt
Procedure, shortened: as §1

[3] = test system: SW480; assay: as above; settings: 5 µM; treatment time 24 h; reporter: 7TFP
Procedure, shortened: as §1

[4] = test system: DLD1; assay: TCF/Wnt firefly luciferase reporter signal relative to plate median (fraction of plate median); higher = higher Wnt reporter signal; settings: 5 µM; treatment time 24 h; reporter: 7TFP
Procedure, shortened: as §1

[5] = test system: SW480; assay: as above; settings: 5 µM; treatment time 24 h; reporter: 7TFP
Procedure, shortened: as §1

SMILES | cell viability [1] | cell viability [2] | cell viability [3] | TCF/Wnt firefly luciferase reporter signal [4] | TCF/Wnt firefly luciferase reporter signal [5]
CC(=O)Oc1ccccc1C(=O)O | 1.01 ± 0.035 | 1.02 ± 0.031 | 1.025 ± 0.0071 | 1.05 ± 0.014 | 0.97 ± 0.14
CC(C)[C@H](N)C(=O)OCCOCn1cnc2c(=O)nc(N)[nH]c21 | 1.01 ± 0.028 | 0.879 ± 0.12 | 0.938 ± 0.0071 | 0.969 ± 0.16 | 0.876 ± 0.11
CC(=O)Oc1ccc(-c2cc(=O)c3c(OC(C)=O)cc(OC(C)=O)cc3o2)cc1 | 0.993 ± 0.038 | 0.934 ± 0.093 | 0.9365 ± 0.005 | 1.01 ± 0.021 | 0.926 ± 0.011
O=c1cc(-c2ccccc2O)oc2cc(O)ccc12 | 1.01 ± 0.069 | 1.02 ± 0.094 | 0.976 ± 0.025 | 1.17 ± 0.042 | 1.23 ± 0.085
CC(=O)OCC1=C(C(=O)O)N2C(=O)[C@@H](NC(=O)CSc3ccncc3)[C@H]2SC1 | 1.05 | 1.065 ± 0.0071 | 1.14 ± 0.14 | 0.985 ± 0.016 | 1.06 ± 0.057
C=C(C)[C@@H]1CC[C@]2(C(=O)O)CC[C@]3(C)[C@H](C[C@H]4OC(=O)C[C@@H](O)[C@]5(C)[C@@H]4[C@@]3(C)CC[C@H]5C(=C)C)[C@@H]12 [Chiisanogenin (12)] | 0.9945 ± 0.00071 | 1.02 ± 0.12 | 0.968 ± 0.023 | 1.11 ± 0.028 | 1.12 ± 0.028
CN1CCc2c(c3ccccc3n2Cc2ccccc2)C1 | 1.01 ± 0.051 | 1.01 ± 0.029 | 1.04 ± 0.035 | 1.05 ± 0.1 | 0.961 ± 0.14
O=C(OCc1ccccc1)c1ccccc1 | 1.03 ± 0.035 | 0.996 ± 0.062 | 0.928 ± 0.029 | 0.954 ± 0.14 | 0.999 ± 0.1
O=c1c(-c2ccc(O)cc2)coc2cc(O)ccc12 | 1.01 | 0.9665 ± 0.0021 | 0.902 ± 0.0042 | 0.978 ± 0.059 | 0.971 ± 0.025
CC(=O)Nc1ccc(S(=O)(=O)Nc2ccc([N+](=O)[O-])cc2)cc1 | 0.868 ± 0.03 | 0.933 ± 0.12 | 1.02 ± 0.028 | 1.1 ± 0.071 | 1.08 ± 0.042
Cc1cc(O)cc(C)c1Cl | 0.903 ± 0.012 | 0.8955 ± 0.0021 | 0.918 ± 0.13 | 0.881 ± 0.059 | 1.01
O=C(c1ccccc1)c1ccc2n1CCC2C(=O)O (stereo not given) | 1.03 ± 0.095 | 0.929 ± 0.16 | 1 ± 0.023 | 0.911 ± 0.066 | 0.924 ± 0.021
N=c1ccn2c(n1)O[C@H]1[C@H](O)[C@@H](CO)O[C@H]12 | 1.16 ± 0.078 | 0.942 ± 0.034 | 1.15 ± 0.028 | 1.08 ± 0.11 | 1.1
CC(=O)Nc1cc2nc3ccccc3oc-2cc1=O [N-Acetylquestiomycin A] | 0.985 ± 0.092 | 1.1 ± 0.057 | 1.06 ± 0.087 | 1.24 ± 0.12 | 1.145 ± 0.0071
O=C(COc1ccc(Cl)cc1)N1CCN(Cc2ccc3c(c2)OCO3)CC1 | 0.9755 ± 0.0064 | 0.893 ± 0.03 | 1.035 ± 0.0071 | 0.865 ± 0.18 | 0.921 ± 0.018
CC(C)CCC[C@@H](C)[C@H]1CC[C@H]2[C@@H]3C[C@@H](O)[C@@]4(O)C[C@@H](O)CC[C@]4(C)[C@H]3CC[C@]12C [CHOLESTAN-3beta,5alpha,6beta-TRIOL] | 0.991 ± 0.041 | 0.924 ± 0.083 | 0.967 ± 0.016 | 0.9 ± 0.086 | 0.891 ± 0.076
CC1(C)S[C@@H]2[C@H](NC(=O)[C@H](N)c3ccc(O)cc3)C(=O)N2[C@H]1C(=O)O | 0.928 ± 0.049 | 1.02 ± 0.067 | 0.95 ± 0.016 | 1.11 ± 0.092 | 1.01
C[C@@H]1OC(=O)C2=C1O[C@@H]1[C@@H](O)[C@]3(O)CCCC[C@H]3[C@](C)(C2=O)[C@@H]1C [Dihydrotetrodecamycin] | 1.08 ± 0.057 | 1.05 ± 0.071 | 1.065 ± 0.0071 | 1.08 ± 0.15 | 1.04 ± 0.069
CCN(CC)CCOc1ccc(C(=C(Cl)c2ccccc2)c2ccccc2)cc1 | 0.983 ± 0.019 | 0.971 ± 0.041 | 0.939 ± 0.073 | 0.914 ± 0.028 | 1.01 ± 0.27
C1CCC(C(CC2CCCCN2)C2CCCCC2)CC1 (stereo not given) | 1.05 ± 0.05 | 0.983 ± 0.052 | 1.12 ± 0.021 | 0.971 ± 0.013 | 1.03
CN(C)c1ccc2nc3ccc(=[N+](C)C)cc-3sc2c1 | 1 ± 0.052 | 0.878 ± 0.021 | 1.16 ± 0.071 | 1.06 ± 0.078 | 1.11 ± 0.021
Clc1ccc2c(c1)CCc1cccnc1C2=C1CCNCC1 | 0.992 ± 0.011 | 1.07 ± 0.021 | 0.97 ± 0.021 | 1 ± 0.015 | 1.12 ± 0.014
CC(C)COCC(CN(Cc1ccccc1)c1ccccc1)N1CCCC1 (stereo not given) | 1.06 ± 0.088 | 1 ± 0.064 | 1.02 ± 0.06 | 0.901 ± 0.084 | 0.937 ± 0.085
Cc1ccc(C(C)C)cc2c(C)ccc1-2 | 1.04 ± 0.057 | 1.085 ± 0.0071 | 1.06 ± 0.014 | 1 ± 0.14 | 0.894 ± 0.16
Nc1ccc(/N=N/c2ccccc2)c(N)n1 | 1.1 ± 0.2 | 1.07 ± 0.035 | 1.1 ± 0.035 | 1.285 ± 0.0071 | 1.3 ± 0.028
O=C(O)c1cc(=O)c2c(OCC(O)COc3cccc4oc(C(=O)O)cc(=O)c34)cccc2o1 | 1.04 ± 0.06 | 0.9275 ± 0.0021 | 1.09 ± 0.13 | 0.902 ± 0.036 | 1.01 ± 0.081
COc1cc(C(C)=O)cc(OC)c1O | 1.03 | 0.922 ± 0.086 | 1.01 ± 0.018 | 0.946 ± 0.1 | 0.958 ± 0.012
C[C@H](CCC(=O)O)[C@H]1CC[C@H]2[C@@H]3CC[C@@H]4CCCC[C@]4(C)[C@H]3CC[C@]12C | 0.984 ± 0.016 | 1.06 ± 0.035 | 1.06 ± 0.09 | 0.905 ± 0.044 | 1.03 ± 0.059
CCN(CC)C(C)CN1c2ccccc2Sc2ccccc21 (stereo not given) | 1.07 ± 0.11 | 1.02 ± 0.12 | 0.998 ± 0.045 | 0.927 ± 0.3 | 1.05 ± 0.078
COC(=O)CC1C(C)(C)C(OC(C)=O)[C@@H]2[C@@H](OC(C)=O)[C@]34O[C@@]2(O)[C@]1(C)C3CC[C@]1(C)C4=CC(=O)O[C@H]1c1ccoc1 (stereo not given in full) | 1.02 ± 0.11 | 1.02 ± 0.098 | 1.04 | 1.01 ± 0.061 | 0.992 ± 0.026
